# Measurements as given in the supplement of paper PMC6089552.
# Hit rate of the full screen: of about 3,200 compounds, about 300 (9.4%) showed activity. This excerpt belongs to a sample that is enriched for actives. A number with no mark means an inactive call.
# System: A673/TR/shEF
# Assay: cell viability (LOESS-normalised, relative to median of negative controls) (log2 ratio); higher = more viable cells (less compound effect), active = hit call of the paper (over 3 MAD below the median)
# Settings: treatment time: 72 h
# Procedure, shortened: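 A673/TR/shEF Ewing sarcoma cells were plated at 1,500 per well in 384-well plates and cultured with or without doxycycline, added 24 h before compounds, to induce EWS-FLI1 shRNA knockdown. Library compounds at two or more concentrations, alongside DMSO controls, were applied for three days. Cell viability was measured by CellTiter-Glo luminescence on an Envision reader. Readings were LOESS-corrected per plate, divided by the median of negative controls and log2-transformed, and hits were wells lying at least three median absolute deviations from the median of all screened wells.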
# [1] = 0.25 µM, library screen: screen1, EWS-FLI1 expression: high (no doxycycline)
# [2] = 0.25 µM, library screen: screen1, EWS-FLI1 expression: low (doxycycline-induced shRNA knockdown)
# [3] = 2.5 µM, library screen: screen1, EWS-FLI1 expression: high (no doxycycline)
# [4] = 2.5 µM, library screen: screen1, EWS-FLI1 expression: low (doxycycline-induced shRNA knockdown)
# [5] = 0.25 µM, library screen: screen2, EWS-FLI1 expression: high (no doxycycline)
# [6] = 0.25 µM, library screen: screen2, EWS-FLI1 expression: low (doxycycline-induced shRNA knockdown)
# [7] = 2.5 µM, library screen: screen2, EWS-FLI1 expression: high (no doxycycline)
# [8] = 2.5 µM, library screen: screen2, EWS-FLI1 expression: low (doxycycline-induced shRNA knockdown)
# [9] = 0.103 µM, library screen: screen3, EWS-FLI1 expression: high (no doxycycline)
# [10] = 0.103 µM, library screen: screen3, EWS-FLI1 expression: low (doxycycline-induced shRNA knockdown)
# [11] = 0.308 µM, library screen: screen3, EWS-FLI1 expression: high (no doxycycline)
# [12] = 0.308 µM, library screen: screen3, EWS-FLI1 expression: low (doxycycline-induced shRNA knockdown)
# [13] = 0.926 µM, library screen: screen3, EWS-FLI1 expression: high (no doxycycline)
# [14] = 0.926 µM, library screen: screen3, EWS-FLI1 expression: low (doxycycline-induced shRNA knockdown)
# [15] = 2.8 µM, library screen: screen3, EWS-FLI1 expression: high (no doxycycline)
# [16] = 2.8 µM, library screen: screen3, EWS-FLI1 expression: low (doxycycline-induced shRNA knockdown)
# [17] = 8.3 µM, library screen: screen3, EWS-FLI1 expression: high (no doxycycline)
# [18] = 8.3 µM, library screen: screen3, EWS-FLI1 expression: low (doxycycline-induced shRNA knockdown)
# [19] = 25 µM, library screen: screen3, EWS-FLI1 expression: high (no doxycycline)
# [20] = 25 µM, library screen: screen3, EWS-FLI1 expression: low (doxycycline-induced shRNA knockdown)
smiles,measurement,setting,value
COc1ccc(OC)c(CN2CCN(Cc3ccccc3OC)CC2)c1,cell viability (log2),[1],0.101
same,cell viability (log2),[2],0.0584
same,cell viability (log2),[3],0.0952
same,cell viability (log2),[4],0.0149
COc1ccc(OC)c(CN2CCN(Cc3ccc(OC)c(OC)c3)CC2)c1,cell viability (log2),[1],0.114
same,cell viability (log2),[2],0.0365
same,cell viability (log2),[3],0.174
same,cell viability (log2),[4],0.0479
COc1ccc(CN2CCN(Cc3ccc(OC)c(OC)c3OC)CC2)c(OC)c1,cell viability (log2),[1],0.0664
same,cell viability (log2),[2],0.0443
same,cell viability (log2),[3],0.0638
same,cell viability (log2),[4],0.0995
Cc1ccc(S(=O)(=O)N[C@@H](Cc2ccccc2)C(=O)CCl)cc1,cell viability (log2),[5],0.00163
same,cell viability (log2),[6],0.0223
same,cell viability (log2),[7],0.0887
same,cell viability (log2),[8],0.111
O=C(N[C@@H](Cc1ccccc1)C(=O)CCl)OCc1ccccc1,cell viability (log2),[5],0.163
same,cell viability (log2),[6],0.156
same,cell viability (log2),[7],-0.218 (active)
same,cell viability (log2),[8],0.0216
CC(C)[C@H](NC(=O)OCc1ccccc1)C(=O)N[C@H](C=O)Cc1ccccc1,cell viability (log2),[5],0.0586
same,cell viability (log2),[6],0.0917
same,cell viability (log2),[7],0.108
same,cell viability (log2),[8],0.155
C[N+]1(C)[C@@H]2CC(OC(=O)C(O)(c3cccs3)c3cccs3)C[C@H]1[C@@H]1O[C@@H]12 (stereo partly drawn),cell viability (log2),[9],-0.0419
same,cell viability (log2),[10],-0.0363
same,cell viability (log2),[11],-0.000855
same,cell viability (log2),[12],0.0413
same,cell viability (log2),[13],0.0247
same,cell viability (log2),[14],0.0262
same,cell viability (log2),[15],0.0531
same,cell viability (log2),[16],0.0434
same,cell viability (log2),[17],0.0573
same,cell viability (log2),[18],0.11
same,cell viability (log2),[19],0.0805
same,cell viability (log2),[20],0.115
Cc1occc(=O)c1C=CO,cell viability (log2),[1],0.064
same,cell viability (log2),[2],0.0191
same,cell viability (log2),[3],0.188
same,cell viability (log2),[4],0.0363
CC1(C)S[C@@H]2[C@H](NC(=O)C(C(=O)O)c3ccccc3)C(=O)N2[C@H]1C(=O)O (stereo partly drawn),cell viability (log2),[1],0.137
same,cell viability (log2),[2],0.0878
same,cell viability (log2),[3],0.243
same,cell viability (log2),[4],0.131
CC1(C)S[C@@H]2[C@H](NC(=O)[C@H](N)c3ccccc3)C(=O)N2[C@H]1C(=O)O,cell viability (log2),[1],0.0882
same,cell viability (log2),[2],0.14
same,cell viability (log2),[3],0.142
same,cell viability (log2),[4],0.206
CC1(C)S[C@@H]2[C@H](NC(=O)[C@H](N)c3ccc(O)cc3)C(=O)N2[C@H]1C(=O)O,cell viability (log2),[9],0.0884
same,cell viability (log2),[10],0.104
same,cell viability (log2),[1],0.0883
same,cell viability (log2),[2],0.0656
same,cell viability (log2),[11],-0.0334
same,cell viability (log2),[12],0.0742
same,cell viability (log2),[13],0.0733
same,cell viability (log2),[14],0.103
same,cell viability (log2),[3],0.14
same,cell viability (log2),[4],0.178
same,cell viability (log2),[15],-0.017
same,cell viability (log2),[16],0.0291
same,cell viability (log2),[17],0.0293
same,cell viability (log2),[18],0.106
same,cell viability (log2),[19],-0.676 (active)
same,cell viability (log2),[20],-0.0237
CC(=O)N1CCC[C@H]1C(=O)O,cell viability (log2),[1],0.138
same,cell viability (log2),[2],0.0212
same,cell viability (log2),[3],0.184
same,cell viability (log2),[4],0.0486
C=C1c2cc(OC)ccc2NC(=O)N1c1ccccc1,cell viability (log2),[1],0.0622
same,cell viability (log2),[2],0.09
same,cell viability (log2),[3],0.104
same,cell viability (log2),[4],0.0838
CC(C)NC[C@H](O)c1ccc(O)c(O)c1,cell viability (log2),[5],0.15
same,cell viability (log2),[6],0.0965
same,cell viability (log2),[7],0.0541
same,cell viability (log2),[8],0.0273
COC(=O)C[C@H]1C(C)(C)[C@@H](OC(C)=O)[C@@H]2CC3=C4CC(=O)O[C@@H](c5ccoc5)[C@]4(C)CC[C@@H]3[C@@]1(C)C2=O,cell viability (log2),[1],0.0358
same,cell viability (log2),[2],0.0144
same,cell viability (log2),[3],0.0778
same,cell viability (log2),[4],0.108
O=c1cc(O)cc(/C=C/c2ccc(O)c(O)c2)o1,cell viability (log2),[5],0.159
same,cell viability (log2),[6],0.05
same,cell viability (log2),[7],0.0405
same,cell viability (log2),[8],0.104
COc1cc(/C=C/CO)ccc1O,cell viability (log2),[1],0.0482
same,cell viability (log2),[2],0.111
same,cell viability (log2),[3],0.0791
same,cell viability (log2),[4],0.0869
Oc1cc(O)cc(/C=C/c2ccccc2)c1,cell viability (log2),[1],0.0674
same,cell viability (log2),[2],0.00318
same,cell viability (log2),[3],0.07
same,cell viability (log2),[4],0.0614
Oc1cc(O)cc(/C=C/c2ccc(O)c(O)c2)c1,cell viability (log2),"0.025 µM, library screen: screen1, EWS-FLI1 expression: high (no doxycycline)",0.0929
same,cell viability (log2),"0.025 µM, library screen: screen1, EWS-FLI1 expression: low (doxycycline-induced shRNA knockdown)",0.00184
same,cell viability (log2),[1],0.117
same,cell viability (log2),[2],0.0696
same,cell viability (log2),[5],-0.0238
same,cell viability (log2),[6],0.0864
same,cell viability (log2),[3],0.0516
same,cell viability (log2),[4],0.151
same,cell viability (log2),[7],0.187
same,cell viability (log2),[8],0.0106
same,cell viability (log2),"25 µM, library screen: screen1, EWS-FLI1 expression: high (no doxycycline)",-0.42 (active)
same,cell viability (log2),"25 µM, library screen: screen1, EWS-FLI1 expression: low (doxycycline-induced shRNA knockdown)",0.162
COc1cc(O)cc(/C=C/c2ccccc2)c1,cell viability (log2),[1],0.0443
same,cell viability (log2),[2],0.0713
same,cell viability (log2),[3],0.167
same,cell viability (log2),[4],0.125
Oc1ccc(/C=C/c2cc(O)cc(O)c2)cc1,cell viability (log2),[9],0.0131
same,cell viability (log2),[10],0.0367
same,cell viability (log2),[1],0.0839
same,cell viability (log2),[2],0.0347
same,cell viability (log2),[5],-1.5 (active)
same,cell viability (log2),[6],-1.81 (active)
same,cell viability (log2),[11],-0.0479
same,cell viability (log2),[12],0.0776
same,cell viability (log2),[13],0.0102
same,cell viability (log2),[14],0.0306
same,cell viability (log2),[3],0.127
same,cell viability (log2),[4],0.2
same,cell viability (log2),[7],-2.99 (active)
same,cell viability (log2),[8],-3.07 (active)
same,cell viability (log2),[15],-0.00513
same,cell viability (log2),[16],0.017
same,cell viability (log2),[17],-0.0335
same,cell viability (log2),[18],0.0785
same,cell viability (log2),[19],-0.23 (active)
same,cell viability (log2),[20],0.0525
